Measurements as given in PubChem BioAssay (NCI).
The panel holds about 79,000 compounds, 15% with a hit somewhere; the sample as a whole holds those more often. Active and inactive are the calls of the source. Rule as the data show it: active = growth inhibition above about 70%; inactive = the rest.

How the values were obtained:
[1] = NCI Yeast Anticancer Drug Screen. Data for the mlh1 strain (AID 171);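 also: 0% = growth of vehicle-treated control cultures of the same strain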; details: S. cerevisiae mlh1 strain growth inhibition, stronger effect = higher value
In short: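 Growth of the mutant yeast strain after compound exposure, expressed as inhibition relative to vehicle-only controls.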

[2] = NCI Yeast Anticancer Drug Screen. Data for the sgs1 strain (AID 173);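 also: 0% = growth of vehicle-only control cultures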; details: S. cerevisiae sgs1 mutant, stronger effect = higher value
In short: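 Growth of a yeast strain bearing a defined genetic alteration is measured after compound treatment. Inhibition is expressed relative to vehicle-only controls.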

[3] = NCI Yeast Anticancer Drug Screen. Data for the mlh1 rad18 strain (AID 175); details: S. cerevisiae mlh1 rad18 strain growth inhibition, stronger effect = higher value
In short: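 Read-out is yeast growth inhibition, calculated against vehicle-only controls. The compound was applied to a strain engineered with DNA damage repair alterations.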

[4] = NCI Yeast Anticancer Drug Screen. Data for the rad18 strain (AID 177); details: S. cerevisiae rad18 mutant growth inhibition, stronger effect = higher value
In short: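 Growth of the mutant yeast strain after compound exposure, normalised to vehicle-only cultures.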

[5] = NCI Yeast Anticancer Drug Screen. Data for the wt1 strain (AID 149);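 also: 0% = growth of vehicle-treated wt1 cultures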; details: S. cerevisiae wt1 strain (SPY 50644) growth inhibition, stronger effect = higher value
In short: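 Measured: growth of wt1 yeast under compound versus vehicle treatment, reported as inhibition.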

[6] = NCI Yeast Anticancer Drug Screen. Data for the rad50EPP+ strain (AID 151);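 also: 0% = growth of vehicle-treated control cultures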; details: S. cerevisiae rad50 mutant strain, stronger effect = higher value
In short: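 Compounds were applied to the rad50EPP+ yeast strain, which bears a defined DNA repair alteration, and growth inhibition was determined relative to vehicle-treated cultures.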

[7] = NCI Yeast Anticancer Drug Screen. Data for the mgt1 strain (AID 153); details: S. cerevisiae mgt1 mutant growth inhibition, stronger effect = higher value
In short: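 Strain: mgt1 yeast, one of a set carrying defined DNA damage repair or cell cycle control alterations. Compound-treated growth compared with vehicle.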

[8] = NCI Yeast Anticancer Drug Screen. Data for the rad50 strain (AID 155);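 also: 0% = growth of vehicle-only cultures of the same strain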; details: S. cerevisiae rad50 strain growth inhibition, stronger effect = higher value
In short: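 Growth of the mutant yeast was measured after compound exposure and referenced to vehicle-treated cultures.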

[9] = NCI Yeast Anticancer Drug Screen. Data for the mec2-1 strain (AID 157); details: S. cerevisiae mec2-1 strain, stronger effect = higher value
In short: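 Strain: mec2-1 (DNA repair/cell cycle alteration). Compound exposure, then growth measured; inhibition expressed relative to vehicle.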

[10] = NCI Yeast Anticancer Drug Screen. Data for the sgs1 mgt1 strain (AID 161);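 also: 0% = growth of cultures given vehicle only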; details: S. cerevisiae sgs1 mgt1 strain, stronger effect = higher value
In short: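 Genetically altered yeast, compound exposure, growth inhibition relative to vehicle.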

[11] = NCI Yeast Anticancer Drug Screen. Data for the CLN2oe strain (AID 163);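 also: 0% = growth of vehicle-only control cultures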; details: S. cerevisiae CLN2oe strain, stronger effect = higher value
In short: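 Growth of a genetically modified yeast strain is measured after compound exposure and compared with cultures given vehicle alone.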

[12] = NCI Yeast Anticancer Drug Screen. Data for the cln2 rad14 strain (AID 165);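 also: 0% = growth equal to vehicle treated cultures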; details: S. cerevisiae cln2 rad14 strain, stronger effect = higher value
In short: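 Compounds are applied to the cln2 rad14 yeast strain, and growth is then compared with that of vehicle-treated cultures to give inhibition.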

[13] = NCI Yeast Anticancer Drug Screen. Data for the bub3 strain (AID 167); details: S. cerevisiae bub3 mutant strain, stronger effect = higher value
In short: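 Whole-cell yeast assay. The mutant strain was incubated with compounds, and growth inhibition was determined by comparison with vehicle-treated cells.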

[14] = NCI Yeast Anticancer Drug Screen. Data for the wt2 strain (AID 169);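 also: 0% = growth of vehicle-treated yeast cultures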; details: S. cerevisiae wt2 strain growth inhibition, stronger effect = higher value
In short: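 This strain belongs to a panel of yeast strains with defined genetic alterations in DNA damage repair or cell cycle control. Compounds are applied, and growth inhibition is measured against vehicle-treated cultures.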

[15] = at 5.0 µM (retest, dose inferred, filed as 0.5)
[16] = at 50.0 µM (retest, dose inferred, filed as 5.0)

Measured: growth inhibition

CCCCCCCCCCCCOC1C(COCCN2CCCC2)OC2OC(C)(C)OC21 (centres undefined)
inactive: [1]; at 1.2 µM 25% | [1]; at 3.7 µM 27% | [2]; at 1.2 µM 22% | [2]; at 3.7 µM 21% | [3]; [15] 16% | [4]; at 1.2 µM 37% | [4]; at 3.7 µM 27%
active: [1]; at 11.0 µM 94% | [1]; at 33.0 µM 98% | [1]; at 100.0 µM 98% | [2]; at 11.0 µM 97% | [2]; at 33.0 µM 98% | [2]; at 100.0 µM 98% | [3]; [16] 99% | [3]; at 50.0 µM 90% | [4]; at 11.0 µM 97% | [4]; at 33.0 µM 98% | [4]; at 100.0 µM 97%

CC[C@@]1(OC(=O)CN(C)C)C(=O)OCc2c1cc1n(c2=O)Cc2cc3ccccc3nc2-1
active: [5]; at 33.0 µM 85% | [5]; at 100.0 µM 93% | [6]; at 3.7 µM 79% | [6]; at 11.0 µM 92% | [6]; at 33.0 µM 95% | [6]; at 100.0 µM 97% | [7]; at 33.0 µM 90% | [7]; at 100.0 µM 97% | [8]; at 1.2 µM 81% | [8]; at 3.7 µM 95% | [8]; [15] 95% | [8]; at 11.0 µM 96% | [8]; at 33.0 µM 96% | [8]; [16] 97% | [8]; at 50.0 µM 96.8% | [8]; at 100.0 µM 97% | [9]; at 11.0 µM 89% | [9]; at 33.0 µM 94% | [9]; [16] 96% | [9]; at 50.0 µM 99% | [9]; at 100.0 µM 97% | [10]; [16] 95% | [10]; at 50.0 µM 93.6% | [11]; at 33.0 µM 73% | [11]; at 100.0 µM 87% | [12]; [16] 89% | [12]; at 50.0 µM 79.8% | [13]; at 33.0 µM 90% | [13]; [16] 93% | [13]; at 50.0 µM 93.7% | [13]; at 100.0 µM 96% | [14]; at 33.0 µM 84% | [14]; at 100.0 µM 93% | [1]; at 33.0 µM 90% | [1]; at 100.0 µM 96% | [2]; at 11.0 µM 82% | [2]; at 33.0 µM 94% | [2]; at 100.0 µM 96% | [3]; [16] 94% | [3]; at 50.0 µM 97.2% | [4]; at 33.0 µM 92% | [4]; at 100.0 µM 96%
inactive: [5]; at 1.2 µM -1% | [5]; at 3.7 µM 1% | [5]; at 11.0 µM 23% | [6]; at 1.2 µM 42% | [7]; at 1.2 µM -1% | [7]; at 3.7 µM 1% | [7]; at 11.0 µM 32% | [9]; at 1.2 µM 2% | [9]; at 3.7 µM 23% | [9]; [15] 53% | [10]; [15] 38% | [11]; at 1.2 µM -7% | [11]; at 3.7 µM 2% | [11]; at 11.0 µM 31% | [12]; [15] 15% | [13]; at 1.2 µM -7% | [13]; at 3.7 µM -9% | [13]; [15] -3% | [13]; at 11.0 µM 41% | [14]; at 1.2 µM -1% | [14]; at 3.7 µM 10% | [14]; at 11.0 µM 28% | [1]; at 1.2 µM 0% | [1]; at 3.7 µM 2% | [1]; at 11.0 µM 42% | [2]; at 1.2 µM 6% | [2]; at 3.7 µM 28% | [3]; [15] 36% | [4]; at 1.2 µM 1% | [4]; at 3.7 µM 12% | [4]; at 11.0 µM 60%

O=[N+]([O-])c1ccc2nnnn2c1
active: [6]; at 100.0 µM 79% | [8]; [16] 71% | [8]; at 50.0 µM 75.8% | [10]; [16] 86% | [13]; [16] 78% | [2]; at 100.0 µM 72% | [3]; [15] 78% | [3]; [16] 93%
inactive: [5]; at 1.2 µM 1% | [5]; at 3.7 µM 2% | [5]; at 11.0 µM 7% | [5]; at 33.0 µM 11% | [5]; at 100.0 µM 19% | [6]; at 1.2 µM -2% | [6]; at 3.7 µM -1% | [6]; at 11.0 µM 15% | [6]; at 33.0 µM 50% | [7]; at 1.2 µM 0% | [7]; at 3.7 µM 2% | [7]; at 11.0 µM 4% | [7]; at 33.0 µM 23% | [7]; at 100.0 µM 18% | [8]; at 1.2 µM -3% | [8]; at 3.7 µM -1% | [8]; [15] 10% | [8]; at 11.0 µM 3% | [8]; at 33.0 µM 10% | [8]; at 100.0 µM 21% | [9]; at 1.2 µM -1% | [9]; at 3.7 µM 2% | [9]; [15] 3% | [9]; at 11.0 µM 4% | [9]; at 33.0 µM 12% | [9]; [16] 23% | [9]; at 50.0 µM 43.9% | [9]; at 100.0 µM 43% | [10]; [15] 29% | [10]; at 50.0 µM 60.8% | [11]; at 1.2 µM -5% | [11]; at 3.7 µM 1% | [11]; at 11.0 µM -1% | [11]; at 33.0 µM -7% | [11]; at 100.0 µM 1% | [12]; [15] 2% | [12]; [16] 28% | [12]; at 50.0 µM 29.9% | [13]; at 1.2 µM -3% | [13]; at 3.7 µM -1% | [13]; [15] 21% | [13]; at 11.0 µM 1% | [13]; at 33.0 µM 3% | [13]; at 50.0 µM 34% | [13]; at 100.0 µM 21% | [14]; at 1.2 µM 0% | [14]; at 3.7 µM 1% | [14]; at 11.0 µM 7% | [14]; at 33.0 µM 14% | [14]; at 100.0 µM 25% | [1]; at 1.2 µM 0% | [1]; at 3.7 µM 1% | [1]; at 11.0 µM 4% | [1]; at 33.0 µM 14% | [1]; at 100.0 µM 34% | [2]; at 1.2 µM 1% | [2]; at 3.7 µM 7% | [2]; at 11.0 µM 15% | [2]; at 33.0 µM 30% | [3]; at 50.0 µM 61.8% | [4]; at 1.2 µM 1% | [4]; at 3.7 µM 2% | [4]; at 11.0 µM -2% | [4]; at 33.0 µM 25% | [4]; at 100.0 µM 55%
